Source: PubChem BioAssay
Only some compounds are listed: those with a hit (about 2.8% of all), similar ones and a draw of the others.
LGR2 antag – blocks bursicon-induced cAMP signaling via Drosophila LGR2. HEK293 LGR2, CRE-luciferase, bursicon-stimulated, 4 h. hit rate 0.35% among 380,000. inhibition, % at 9.99 µM;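 active = drop in luminescence signal, shown as inhibition above about 50% in the replicate tests, limit read from the data, passing the limit was not always enough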;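 note: agonist challenge used bursicon conditioned medium at about half maximal strength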
EWS-Fli block – inhibitors of EWS/Fli oncoprotein transcriptional activity | A673 NR0B1-luciferase reporter, viability-normalised | inhibition, % at 12.6 µM | hit rate 0.67% among 350,000 | AID 651661;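 active = mean inhibition of at least 50% after viability correction, with every replicate also passing that limit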;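 note: firefly luciferase signal divided by Alamar Blue viability fluorescence both relative to DMSO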
PAX8 inh HTS – inhibitors of PAX8 transcriptional activity in RMG-I cells | RMG-I TPO-luciferase reporter, SteadyGlo, 24 h | inhibition, % at 12.6 µM | hit rate 1.2% among 360,000 | AID 652154;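 active = mean replicate inhibition at least 60% with every replicate also reaching 60%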;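 note: luciferase light reporting Pax8 driven TPO promoter activity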
TROY NFkB inh – inhibitors of TROY-dependent NF-kB signaling | Q293 LMP1-TROYcd NF-kB luciferase reporter, 4 h | inhibition, % at 10 µM | hit rate 0.98% among 360,000;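 active = compounds whose plate-normalised and pattern-corrected inhibition of the luciferase reporter signal at the single screening dose is 50% or more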
TWEAK Fn14 block – inhibitors of TWEAK-Fn14 interaction signaling; TWEAK-stimulated Fn14 reporter cells, luciferase luminescence, 8 h; inhibition, % at 10 µM; hit rate 2% among 360,000; AID 1159606; in the data active = inhibition above about 50%
Large screens that a line does not name were inactive.

COc1ccc(-c2ccc3c(n2)CCCN3S(=O)(=O)c2ccc(F)cc2)cc1	none (no result: TROY NFkB inh, TWEAK Fn14 block)
Cc1ccc(S(=O)(=O)Nc2ccc3c(c2)C(=O)N([C@@H](C)CO)C[C@@H](C)[C@@H](CN(C)Cc2ccc(Cl)c(Cl)c2)OCCCC[C@@H](C)O3)cc1	PAX8 inh HTS 96 (no result: TROY NFkB inh, TWEAK Fn14 block)
CC(Nc1ncnc2sccc12)c1ccccc1 (stereo unspecified)	TWEAK Fn14 block 54
COCc1cn(CC[C@H]2CC[C@H](NC(=O)Nc3ccccc3)[C@H](CO)O2)nn1	none (no result: TROY NFkB inh, TWEAK Fn14 block)
Cc1cc(Br)cn2c(Cc3cccc(Cl)c3)c(-c3ccco3)nc12	TWEAK Fn14 block 68
NC(=O)c1oc2ccccc2c1NC(=O)c1ccc(F)cc1	none
NS(=O)(=O)c1cccc(NC(=O)CNC(=O)CC23CC4CC(CC(C4)C2)C3)c1	TROY NFkB inh 52
Cc1ccc(NCC(=O)N/N=C\c2ccc[nH]2)cc1	TROY NFkB inh 68.6, TWEAK Fn14 block 89.0
CN(C)C(=O)c1cccc(-c2ccc([C@H]3[C@@H](CO)N4CCCCN(S(C)(=O)=O)C[C@H]34)cc2)c1	none (no result: TROY NFkB inh, TWEAK Fn14 block)
O=C(CCNC(=O)C1CCN(S(=O)(=O)c2ccc(F)cc2)CC1)NCc1ccc(F)cc1	none
COc1ccc(-c2cnc3c(c2)C(=O)N([C@@H](C)CO)C[C@H](C)[C@H](CN(C)S(=O)(=O)c2ccc(OC)cc2)O3)cc1	none (no result: PAX8 inh HTS, TROY NFkB inh, TWEAK Fn14 block)
CC(Sc1nccn1C)C(=O)NC1(C#N)CCCCC1 (stereo unspecified)	none
c1ccc(Nc2ncnc3sccc23)cc1	none
Cc1cccc(NS(=O)(=O)c2ccc(-c3cnc(C4CC4)o3)cc2)c1C	PAX8 inh HTS 75, TROY NFkB inh 58 (no result: EWS-Fli block)
O=C(C1CC1)N1[C@@H](CO)[C@@H]2c3ccccc3N(S(=O)(=O)c3ccc(F)cc3)C[C@@H]21	none (no result: TROY NFkB inh, TWEAK Fn14 block)
COC(=O)N1C(=O)[C@@](c2ccccc2)(C(C)C)N1C(=O)OC	TWEAK Fn14 block 61 (no result: LGR2 antag, EWS-Fli block, PAX8 inh HTS)
O=C(Nc1ccc(N2CCN(C(=O)c3ccccc3F)CC2)cc1)c1cncc(Br)c1	TROY NFkB inh 64.1, TWEAK Fn14 block 63.8 (no result: EWS-Fli block)
CC(=O)NNc1nc2ccccc2s1	TROY NFkB inh 83.5, TWEAK Fn14 block 89.5 (no result: LGR2 antag, EWS-Fli block, PAX8 inh HTS)
FC(F)(F)c1cccc(CC2CN(Cc3ccccc3)Cc3ccccc3N2c2cc(Cl)cc(Cl)c2)c1 (stereo unspecified)	LGR2 antag 102, EWS-Fli block 76, TWEAK Fn14 block 91
CN(C)C(=O)C[C@@H]1CC[C@@H]2[C@@H](COc3ccc(NC(=O)NCc4ccccc4)cc3C(=O)N2C)O1	none (no result: TROY NFkB inh, TWEAK Fn14 block)
O=C(Nc1nc2ccccc2s1)c1ccc(OCC2CCCO2)cc1 (stereo unspecified)	TROY NFkB inh 77.9, TWEAK Fn14 block 92.6
O=C(Nc1ccc2oc(-c3ccncc3)nc2c1)c1ccc([N+](=O)[O-])o1	EWS-Fli block 62
CCC(=O)N1[C@@H]2CN(C(=O)c3cccc(OC)c3)c3ccccc3[C@@H]2[C@@H]1CO	none (no result: TROY NFkB inh, TWEAK Fn14 block)
COc1ccc(NC(=O)c2nn(C34CC5CC(CC(C5)C3)C4)cc2[N+](=O)[O-])cc1	PAX8 inh HTS 128.3
CC(C)(C)OC(=O)N1CCC(C(=O)Nc2ccc(C(=O)NCc3ccccc3)cc2)CC1	none
CCc1[nH]nc(C(=O)NC2CCCc3c2cnn3-c2cc(C)cc(C)c2)c1C (stereo unspecified)	TROY NFkB inh 58 (no result: PAX8 inh HTS)
Cn1cccc1C(=O)NCCc1ccccc1	TWEAK Fn14 block 56
O=C1/C(=C\c2ccncc2)CCc2ccccc21	none
Cc1cccc(CNS(=O)(=O)c2ccc(-c3ccc(=O)[nH]n3)s2)c1	none
O=C(C[C@@H]1C[C@H]2c3cc(NC(=O)c4cccnc4)ccc3O[C@H]2[C@H](CO)O1)NCc1ccccc1F	none (no result: TROY NFkB inh, TWEAK Fn14 block)
CS(=O)(=O)Nc1cccc(-c2cc(NC=O)c3ncc(-c4ccc(F)cc4)n3c2)c1	PAX8 inh HTS 81
Cc1ccccc1C1CCCN(C(=O)c2cc(COc3c(F)cccc3F)on2)C1 (stereo unspecified)	TWEAK Fn14 block 85
COC(=O)N1C(=O)[C@](c2ccc(Cl)cc2)(C(C)C)N1C(=O)OC	none
CCc1nnc2n1N=C(c1ccc(-c3cc(Cl)ccc3Cl)o1)CS2	none (no result: LGR2 antag, EWS-Fli block, PAX8 inh HTS)
COc1ccc(-c2csc(NC(=O)CSCc3c(C)noc3C)n2)cc1OC	none
COCCNC(=O)C[C@H]1C[C@@H]2c3cc(NC(=O)NC4CCCC4)ccc3O[C@@H]2[C@@H](CO)O1	none (no result: PAX8 inh HTS, TROY NFkB inh, TWEAK Fn14 block)
Fc1ccc(Nc2ccc3ccccc3n2)c(F)c1	TWEAK Fn14 block 51.9
CCN(CC)CCNC(=O)c1ccc2c(c1NCCO)C(=O)c1ccccc1C2=O	PAX8 inh HTS 69.0, TWEAK Fn14 block 87.3 (no result: LGR2 antag)
COc1ccc(/C=N/Nc2cc(N3CCCC3)nc(N3CCCC3)n2)cc1	PAX8 inh HTS 68
O=C(Nc1ccc2ccccc2n1)Nc1ccccc1F	none
O=S(=O)(c1ccccc1)N1CC[C@@H]2[C@H](CO)Nc3ccc(Br)cc3[C@@H]21	none (no result: TROY NFkB inh, TWEAK Fn14 block)
COc1cccc(C(=O)Nc2ccc3c(c2)OC[C@H](C)NC[C@@H](C)[C@H](OC)CN(C)C3=O)c1	none (no result: PAX8 inh HTS, TROY NFkB inh, TWEAK Fn14 block)
CCCNC(=O)N1CC2(CN(S(=O)(=O)c3ccccc3)C2)c2c(n(C)c3cc(OC)ccc23)[C@@H]1CO	none (no result: PAX8 inh HTS, TROY NFkB inh, TWEAK Fn14 block)
O=C1/C(=C\c2ccccc2)SC(=S)N1CCC(=O)N1CCCCC1CCO (stereo unspecified)	none (no result: EWS-Fli block)
CCOc1ccc(N(C)S(=O)(=O)c2ccc(C)c(C(=O)OCC(=O)c3c[nH]c4ccccc34)c2)cc1	TWEAK Fn14 block 78.8
COc1ccc(C(C)(O)c2nc(-c3ccccc3C)cs2)cc1 (stereo unspecified)	EWS-Fli block 60
Cc1ccc2nccc(C(=O)N3CCCC(N4CCN(c5ccc(F)cc5)CC4)C3)c2c1 (stereo unspecified)	TROY NFkB inh 76.0
COc1ccc(NC(=O)C2(C)Cc3c(-c4ccc5c(c4)OCO5)ccnc3O2)cc1 (stereo unspecified)	EWS-Fli block 53.3
CC(C)c1ccccc1NC(=O)Nc1nc(C(N)Cc2ccc(C(F)(F)F)cc2)cs1 (stereo unspecified)	none
CCCOc1ccc(/C=N/Nc2ccccc2[N+](=O)[O-])c(OCCC)c1	TWEAK Fn14 block 55.7
C[C@H]1CN([C@@H](C)CO)C(=O)Cc2cc(NC(=O)NC3CCCCC3)ccc2O[C@H]1CN(C)Cc1ccc(-c2ccccc2)cc1	PAX8 inh HTS 103 (no result: TROY NFkB inh, TWEAK Fn14 block)
CCOc1ccc(-n2c(SCC(=O)c3c(N)n(C)c(=O)n(C)c3=O)nnc2-c2cccnc2)cc1	PAX8 inh HTS 81.1
